{
  "source": "PubChem BioAssay AID1117294",
  "about": "(Broad Institute, 2014)",
  "note": "Values without a mark were called inactive.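 How the source made its calls: active means Lowers HeLa cell ATP signal, with fitted half-maximal potency at most twice the top tested dose in every run; inconclusive means runs disagree, or fits flat mid-range or poor; inactive means every run inactive, including signal rising.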",
  "data": [
    {"experiment": "cervical carcinoma cell viability loss – CellTiter-Glo luminescence, dry powder, set 3, cytotoxicity control, dose response (AID 1117294)", "settings": "HeLa viability, ATP luminescence (CellTiter-Glo), 72 h; at 0.05 µM", "units": {"max activity": "%"}, "values": [
      {"molecule": "COc1ccc(C(=O)O)cc1S(=O)(=O)Nc1ccc(N2CCCCC2)cc1C(F)(F)F", "max activity": -17},
      {"molecule": "COc1ccc(C2=NN(c3ccc(C(=O)O)cc3)C(c3ccc(OC)c(OC)c3)C2)cc1", "note": "(stereo not drawn)", "max activity": -16.2},
      {"molecule": "COc1ccc(C(=O)O)cc1S(=O)(=O)Nc1cc(C(F)(F)F)ccc1N1CCN(C(C)=O)CC1", "max activity": -16.6}
    ]}
  ]
}
